Results published in ChEMBL document CHEMBL1961873, “Compounds: GSK PKIS; Assays: Nanosyn kinase panel” (2012).

Tests used:
[1] = tested on: Proto-oncogene tyrosine-protein kinase receptor Ret (Homo sapiens), P07949 [Y791F]; details: at 1 µM
[2] = biological target: Macrophage-stimulating protein receptor (Homo sapiens) (UniProt Q04912); details: at 0.1 µM
[3] = biological target: Macrophage-stimulating protein receptor (Homo sapiens) (UniProt Q04912); details: at 1 µM
[4] = biological target: Proto-oncogene tyrosine-protein kinase ROS (Homo sapiens) (UniProt P08922); details: at 0.1 µM
[5] = biological target: Proto-oncogene tyrosine-protein kinase ROS (Homo sapiens) (UniProt P08922); details: at 1 µM
[6] = biological target: Proto-oncogene tyrosine-protein kinase Src (Homo sapiens) (UniProt P12931); details: at 0.1 µM
[7] = biological target: Proto-oncogene tyrosine-protein kinase Src (Homo sapiens) (UniProt P12931); details: at 1 µM
[8] = biological target: Tyrosine-protein kinase Srms (Homo sapiens) (UniProt Q9H3Y6); details: at 0.1 µM
[9] = biological target: Tyrosine-protein kinase Srms (Homo sapiens) (UniProt Q9H3Y6); details: at 1 µM
[10] = biological target: Tyrosine-protein kinase SYK (Homo sapiens) (UniProt P43405); details: at 0.1 µM
[11] = biological target: Tyrosine-protein kinase SYK (Homo sapiens) (UniProt P43405); details: at 1 µM
[12] = biological target: T1, Tyrosine-protein kinase Tec (Homo sapiens) (UniProt P42680); details: at 0.1 µM
T1 sequence (whole entry): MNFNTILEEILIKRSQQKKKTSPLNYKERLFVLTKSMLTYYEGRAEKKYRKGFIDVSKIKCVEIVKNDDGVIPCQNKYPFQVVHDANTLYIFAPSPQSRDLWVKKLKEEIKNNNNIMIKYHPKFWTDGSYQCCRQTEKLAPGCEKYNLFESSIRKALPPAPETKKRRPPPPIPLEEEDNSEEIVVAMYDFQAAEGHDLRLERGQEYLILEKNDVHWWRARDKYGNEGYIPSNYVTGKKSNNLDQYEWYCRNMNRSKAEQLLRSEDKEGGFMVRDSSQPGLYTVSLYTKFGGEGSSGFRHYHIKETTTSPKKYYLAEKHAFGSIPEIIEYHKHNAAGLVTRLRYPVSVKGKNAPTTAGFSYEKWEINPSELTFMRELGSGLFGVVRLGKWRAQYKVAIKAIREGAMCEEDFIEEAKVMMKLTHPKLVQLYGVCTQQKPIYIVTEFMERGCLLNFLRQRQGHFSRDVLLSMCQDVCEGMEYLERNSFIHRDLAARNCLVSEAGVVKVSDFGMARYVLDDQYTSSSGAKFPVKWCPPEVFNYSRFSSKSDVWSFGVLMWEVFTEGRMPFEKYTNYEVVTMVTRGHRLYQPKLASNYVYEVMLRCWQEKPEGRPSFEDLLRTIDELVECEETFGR

[13] = biological target: T1, Tyrosine-protein kinase Tec (Homo sapiens); details: at 1 µM
[14] = biological target: Angiopoietin-1 receptor (Homo sapiens) (UniProt Q02763); details: at 0.1 µM
[15] = biological target: Angiopoietin-1 receptor (Homo sapiens) (UniProt Q02763); details: at 1 µM
[16] = biological target: T2, Non-receptor tyrosine-protein kinase TNK1 (Homo sapiens) (UniProt Q13470); details: at 0.1 µM
T2 sequence (whole entry): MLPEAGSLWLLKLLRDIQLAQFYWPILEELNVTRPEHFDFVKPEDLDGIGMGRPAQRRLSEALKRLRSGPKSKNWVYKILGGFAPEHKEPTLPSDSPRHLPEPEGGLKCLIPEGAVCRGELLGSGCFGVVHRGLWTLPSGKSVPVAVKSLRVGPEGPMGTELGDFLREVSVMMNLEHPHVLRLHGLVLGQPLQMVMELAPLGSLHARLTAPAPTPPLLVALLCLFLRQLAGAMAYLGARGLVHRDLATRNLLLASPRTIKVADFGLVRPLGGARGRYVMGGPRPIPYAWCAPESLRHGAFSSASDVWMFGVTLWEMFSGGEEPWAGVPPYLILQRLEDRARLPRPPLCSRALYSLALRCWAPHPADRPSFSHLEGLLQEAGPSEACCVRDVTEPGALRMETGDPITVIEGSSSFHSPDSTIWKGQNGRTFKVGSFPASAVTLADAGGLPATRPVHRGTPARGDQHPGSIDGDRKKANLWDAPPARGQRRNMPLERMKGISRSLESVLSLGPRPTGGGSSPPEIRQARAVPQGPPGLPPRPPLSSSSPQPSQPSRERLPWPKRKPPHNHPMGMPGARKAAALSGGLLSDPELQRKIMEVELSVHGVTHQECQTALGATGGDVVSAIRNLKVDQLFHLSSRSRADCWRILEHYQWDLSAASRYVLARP

[17] = biological target: T2, Non-receptor tyrosine-protein kinase TNK1 (Homo sapiens); details: at 1 µM
[18] = biological target: Activated CDC42 kinase 1 (Homo sapiens) (UniProt Q07912); details: at 0.1 µM
[19] = biological target: Activated CDC42 kinase 1 (Homo sapiens) (UniProt Q07912); details: at 1 µM
[20] = biological target: High affinity nerve growth factor receptor (Homo sapiens) (UniProt P04629); details: at 0.1 µM;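 further: each value is a mean of replicate percent inhibition readings against TRKA kinase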
Chain of High affinity nerve growth factor receptor (Homo sapiens) (P04629 33-796 limits assumed): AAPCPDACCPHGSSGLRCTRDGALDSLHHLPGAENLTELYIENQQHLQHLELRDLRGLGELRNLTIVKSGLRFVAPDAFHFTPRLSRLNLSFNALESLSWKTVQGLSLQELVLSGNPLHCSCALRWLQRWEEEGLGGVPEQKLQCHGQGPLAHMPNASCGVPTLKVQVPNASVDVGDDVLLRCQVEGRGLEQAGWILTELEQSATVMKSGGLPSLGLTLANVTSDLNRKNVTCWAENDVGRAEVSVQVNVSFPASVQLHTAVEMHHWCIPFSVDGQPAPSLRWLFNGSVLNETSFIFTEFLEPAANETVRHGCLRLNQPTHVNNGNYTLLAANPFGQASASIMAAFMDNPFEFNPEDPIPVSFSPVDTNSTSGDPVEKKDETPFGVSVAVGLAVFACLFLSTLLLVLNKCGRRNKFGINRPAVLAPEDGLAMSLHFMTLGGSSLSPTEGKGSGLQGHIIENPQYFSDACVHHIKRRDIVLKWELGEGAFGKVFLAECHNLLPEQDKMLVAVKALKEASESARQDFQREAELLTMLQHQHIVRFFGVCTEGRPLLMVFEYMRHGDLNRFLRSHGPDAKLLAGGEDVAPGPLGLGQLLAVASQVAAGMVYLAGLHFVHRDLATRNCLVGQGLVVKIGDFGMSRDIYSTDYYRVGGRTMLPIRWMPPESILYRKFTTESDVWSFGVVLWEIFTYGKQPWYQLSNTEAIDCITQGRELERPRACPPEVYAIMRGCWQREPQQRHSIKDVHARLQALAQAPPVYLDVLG

Chain of Angiopoietin-1 receptor (Homo sapiens) (Q02763 whole entry): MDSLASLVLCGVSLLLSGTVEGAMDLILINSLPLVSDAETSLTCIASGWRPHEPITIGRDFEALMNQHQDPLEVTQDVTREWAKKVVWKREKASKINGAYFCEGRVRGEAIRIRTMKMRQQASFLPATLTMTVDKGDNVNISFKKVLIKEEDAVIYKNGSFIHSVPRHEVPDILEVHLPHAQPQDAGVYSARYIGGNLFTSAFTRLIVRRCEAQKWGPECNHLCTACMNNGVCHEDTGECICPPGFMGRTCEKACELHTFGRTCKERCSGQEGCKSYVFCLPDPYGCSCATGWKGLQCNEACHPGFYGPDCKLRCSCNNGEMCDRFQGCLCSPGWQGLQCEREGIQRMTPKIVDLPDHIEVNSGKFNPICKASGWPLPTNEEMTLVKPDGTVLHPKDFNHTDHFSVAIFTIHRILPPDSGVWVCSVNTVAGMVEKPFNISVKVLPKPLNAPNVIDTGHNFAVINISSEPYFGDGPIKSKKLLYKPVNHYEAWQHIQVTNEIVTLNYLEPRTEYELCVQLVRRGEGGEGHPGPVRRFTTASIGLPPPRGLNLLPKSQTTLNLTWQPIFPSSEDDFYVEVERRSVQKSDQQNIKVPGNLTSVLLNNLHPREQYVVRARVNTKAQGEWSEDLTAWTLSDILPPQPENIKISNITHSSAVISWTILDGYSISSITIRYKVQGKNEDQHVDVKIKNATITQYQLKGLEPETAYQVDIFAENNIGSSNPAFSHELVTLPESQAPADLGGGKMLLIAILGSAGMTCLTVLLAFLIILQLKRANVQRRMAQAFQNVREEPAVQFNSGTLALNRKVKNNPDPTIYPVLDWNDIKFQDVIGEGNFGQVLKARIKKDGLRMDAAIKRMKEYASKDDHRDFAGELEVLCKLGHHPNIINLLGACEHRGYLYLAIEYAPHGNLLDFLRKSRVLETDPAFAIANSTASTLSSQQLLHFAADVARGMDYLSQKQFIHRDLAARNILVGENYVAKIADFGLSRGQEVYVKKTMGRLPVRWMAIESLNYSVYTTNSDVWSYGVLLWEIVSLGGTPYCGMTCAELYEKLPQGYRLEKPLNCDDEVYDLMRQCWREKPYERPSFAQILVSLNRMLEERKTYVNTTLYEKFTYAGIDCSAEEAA
Chain of Tyrosine-protein kinase Srms (Homo sapiens) (Q9H3Y6 whole entry): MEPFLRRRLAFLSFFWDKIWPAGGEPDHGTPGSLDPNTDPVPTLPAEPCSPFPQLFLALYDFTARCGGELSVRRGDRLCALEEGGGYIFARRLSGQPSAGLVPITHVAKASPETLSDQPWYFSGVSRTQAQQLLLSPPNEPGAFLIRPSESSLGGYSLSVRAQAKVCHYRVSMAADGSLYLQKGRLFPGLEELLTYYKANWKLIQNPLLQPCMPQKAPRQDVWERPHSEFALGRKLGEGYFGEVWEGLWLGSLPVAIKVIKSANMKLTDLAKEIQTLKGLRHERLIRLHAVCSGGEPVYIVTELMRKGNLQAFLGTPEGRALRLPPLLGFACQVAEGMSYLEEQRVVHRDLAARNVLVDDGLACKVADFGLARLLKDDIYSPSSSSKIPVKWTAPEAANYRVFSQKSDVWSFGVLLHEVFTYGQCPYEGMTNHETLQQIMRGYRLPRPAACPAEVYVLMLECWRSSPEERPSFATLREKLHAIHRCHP
Chain of Activated CDC42 kinase 1 (Homo sapiens) (Q07912 whole entry, looked up): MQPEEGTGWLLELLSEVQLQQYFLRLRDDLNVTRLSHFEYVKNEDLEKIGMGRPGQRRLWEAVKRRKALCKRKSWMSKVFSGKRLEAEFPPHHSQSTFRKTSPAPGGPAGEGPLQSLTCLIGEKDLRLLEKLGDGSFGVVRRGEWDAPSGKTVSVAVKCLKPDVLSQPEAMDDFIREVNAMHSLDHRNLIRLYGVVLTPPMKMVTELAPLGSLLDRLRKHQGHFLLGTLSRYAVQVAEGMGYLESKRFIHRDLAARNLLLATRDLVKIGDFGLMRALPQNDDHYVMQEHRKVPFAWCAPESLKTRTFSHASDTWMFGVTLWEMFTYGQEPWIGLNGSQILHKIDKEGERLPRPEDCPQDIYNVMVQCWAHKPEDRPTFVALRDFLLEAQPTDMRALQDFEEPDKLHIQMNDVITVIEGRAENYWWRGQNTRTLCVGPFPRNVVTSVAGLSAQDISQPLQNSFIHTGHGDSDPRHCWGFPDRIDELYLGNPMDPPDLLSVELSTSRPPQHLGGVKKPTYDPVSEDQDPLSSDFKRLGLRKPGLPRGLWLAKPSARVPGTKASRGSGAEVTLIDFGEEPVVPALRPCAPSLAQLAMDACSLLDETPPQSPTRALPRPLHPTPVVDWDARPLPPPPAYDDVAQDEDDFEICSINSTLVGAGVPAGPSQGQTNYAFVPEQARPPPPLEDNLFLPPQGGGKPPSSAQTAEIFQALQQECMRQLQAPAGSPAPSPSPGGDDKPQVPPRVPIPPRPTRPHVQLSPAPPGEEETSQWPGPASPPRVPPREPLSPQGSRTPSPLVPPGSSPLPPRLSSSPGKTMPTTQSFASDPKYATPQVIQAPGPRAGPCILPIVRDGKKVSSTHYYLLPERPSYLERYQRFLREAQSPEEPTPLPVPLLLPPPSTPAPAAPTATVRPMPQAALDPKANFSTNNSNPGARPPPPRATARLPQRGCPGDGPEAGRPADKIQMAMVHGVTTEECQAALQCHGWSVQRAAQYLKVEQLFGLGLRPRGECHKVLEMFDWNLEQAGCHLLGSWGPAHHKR
Chain of Proto-oncogene tyrosine-protein kinase Src (Homo sapiens) (P12931 2-536 limits assumed): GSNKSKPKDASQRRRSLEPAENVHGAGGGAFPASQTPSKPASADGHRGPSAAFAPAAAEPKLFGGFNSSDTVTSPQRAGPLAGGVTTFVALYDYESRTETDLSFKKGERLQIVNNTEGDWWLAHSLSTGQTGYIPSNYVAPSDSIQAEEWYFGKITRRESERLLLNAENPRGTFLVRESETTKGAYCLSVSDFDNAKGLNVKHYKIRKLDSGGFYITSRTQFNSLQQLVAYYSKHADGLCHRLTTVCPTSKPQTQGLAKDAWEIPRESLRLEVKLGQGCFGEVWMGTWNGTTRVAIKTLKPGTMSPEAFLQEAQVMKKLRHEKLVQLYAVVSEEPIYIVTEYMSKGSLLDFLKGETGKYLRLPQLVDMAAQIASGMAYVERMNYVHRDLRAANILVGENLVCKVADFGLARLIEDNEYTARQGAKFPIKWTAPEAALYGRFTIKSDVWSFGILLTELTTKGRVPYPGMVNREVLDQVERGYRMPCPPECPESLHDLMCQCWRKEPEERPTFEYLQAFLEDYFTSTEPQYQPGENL
Chain of Proto-oncogene tyrosine-protein kinase receptor Ret (Homo sapiens), P07949 [Y791F] (P07949 whole entry Y791F): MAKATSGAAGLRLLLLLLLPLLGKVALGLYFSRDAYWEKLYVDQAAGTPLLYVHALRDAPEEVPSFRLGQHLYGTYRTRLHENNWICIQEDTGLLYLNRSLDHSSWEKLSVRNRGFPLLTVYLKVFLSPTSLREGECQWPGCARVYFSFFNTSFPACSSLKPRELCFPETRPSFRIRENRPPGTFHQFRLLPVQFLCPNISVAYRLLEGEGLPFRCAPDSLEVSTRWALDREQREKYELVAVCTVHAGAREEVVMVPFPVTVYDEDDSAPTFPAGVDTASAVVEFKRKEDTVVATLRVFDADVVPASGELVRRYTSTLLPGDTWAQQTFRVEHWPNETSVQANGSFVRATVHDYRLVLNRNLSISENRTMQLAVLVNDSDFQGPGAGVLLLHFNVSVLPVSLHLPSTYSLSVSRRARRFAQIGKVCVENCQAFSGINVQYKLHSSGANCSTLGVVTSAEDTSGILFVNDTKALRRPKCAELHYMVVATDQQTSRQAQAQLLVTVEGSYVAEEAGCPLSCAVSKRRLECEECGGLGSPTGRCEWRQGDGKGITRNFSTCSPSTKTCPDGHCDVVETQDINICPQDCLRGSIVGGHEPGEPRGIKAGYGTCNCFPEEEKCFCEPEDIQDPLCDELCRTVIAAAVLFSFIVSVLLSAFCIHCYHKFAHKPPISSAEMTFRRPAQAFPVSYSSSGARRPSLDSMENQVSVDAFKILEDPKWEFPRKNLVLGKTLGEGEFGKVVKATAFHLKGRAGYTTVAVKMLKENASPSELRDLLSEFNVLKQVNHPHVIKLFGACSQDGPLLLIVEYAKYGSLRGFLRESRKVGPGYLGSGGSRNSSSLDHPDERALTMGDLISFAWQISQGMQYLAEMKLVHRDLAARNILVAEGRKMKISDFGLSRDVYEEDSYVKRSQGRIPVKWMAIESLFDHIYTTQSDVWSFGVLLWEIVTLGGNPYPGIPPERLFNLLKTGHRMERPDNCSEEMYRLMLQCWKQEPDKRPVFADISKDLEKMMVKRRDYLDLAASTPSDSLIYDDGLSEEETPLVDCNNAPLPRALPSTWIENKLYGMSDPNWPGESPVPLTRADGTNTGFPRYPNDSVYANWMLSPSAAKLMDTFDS

Row | Compound | inhibition [1] | inhibition [2] | inhibition [3] | inhibition [4] | inhibition [5] | inhibition [6] | inhibition [7] | inhibition [8] | inhibition [9] | inhibition [10] | inhibition [11] | inhibition [12] | inhibition [13] | inhibition [14] | inhibition [15] | inhibition [16] | inhibition [17] | inhibition [18] | inhibition [19] | inhibition [20]
1 | Cc1ccc(NC(=O)c2ccnc(N3CCCC3)c2)cc1-c1ccc(C(=O)NCC2CC2)cc1 | 11.4% | 8.6% | 6.95% | 6.76% | 12% | 4.44% | 9.16% | -3.02% | -4.02% | -0.79% | -1.46% | 0.49% | 3.83% | 1.03% | 5.42% | 2.43% | -2.64% | 1.07% | 1.27% | 1.92%
2 | CCCN1CCC=C(c2ccc(Nc3nc(Nc4ccccc4C(N)=O)c4cc[nH]c4n3)c(C)c2)C1 | 25.8% | 7.2% | 11.6% | 24.3% | 61.2% | 8.87% | 17.4% | -3.15% | 0.8% | -0.42% | 1.61% | 6.08% | 8.24% | 3.32% | 3.76% | 26.4% | 70.1% | 1% | 12.7% | 2.13%
3 | [O-][S+]1CCN(Cc2ccc(-c3ccc4ncnc(Nc5ccc(OCc6ccccc6)c(F)c5)c4c3)o2)CC1 | 5.92% | 2.75% | 7.9% | 3.51% | 1.61% | 5.28% | 8.51% | -1.06% | -3.12% | -2.3% | -0.11% | 3.42% | 4.7% | 2.18% | 2.24% | 0.61% | 7.01% | 0.67% | 0.38% | 1.24%
4 | COc1cc2ncn(-c3cc(OCc4ccccc4C(F)(F)F)c(C(N)=O)s3)c2cc1OC | 50.6% | 4.5% | 8.36% | 5.76% | 20.6% | 8.15% | 21.2% | -2.2% | -0.81% | -2.39% | -7.75% | -1.86% | 7.03% | 6.11% | 20.9% | 12.5% | 59.1% | 0.63% | 6.53% | 2.57%
5 | O=C1NC(=O)C(N2CCc3ccccc32)=C1c1ccc(Cl)cc1 | 10.4% | -2.48% | 2.52% | 10.9% | 14.1% | 5.94% | 15.5% | -2.77% | 0.25% | -4.42% | -1.26% | 6.1% | 9.11% | 5.59% | 8.86% | 4.03% | -0.43% | 3.17% | 1.5% | 4.36%
6 | COc1ccccc1Nc1ncc(-c2ccccc2)o1 | – | 6.08% | 1.59% | 5.04% | 11.2% | 8.59% | 11.2% | -1.24% | 2.11% | -1.37% | -4.41% | 2.21% | 7.28% | 0.33% | 6.44% | 3.82% | 13.8% | 0.63% | 3.33% | 1.73%
7 | COc1ccc(-c2nn3ncccc3c2-c2ccnc(Nc3ccc(Cl)c(C(F)(F)F)c3)n2)cc1 | 13.3% | -1.78% | 2.44% | 2.34% | 2.35% | 1.05% | 9.68% | 0.23% | 1.79% | -1.43% | -1.11% | 1.4% | 1.86% | 4.94% | 4.42% | 0.89% | 13.3% | 0.86% | 1.6% | -2.59%
8 | NCc1ccc(-c2nc(-c3ccc(Cl)c(O)c3)c(-c3ccncc3)[nH]2)cc1 | 76.3% | -0.28% | 2.55% | 2.98% | 8.44% | 19.8% | 63.3% | 3.6% | 21.7% | -2.73% | 1.13% | 6.38% | 33% | 4.33% | 21% | -1.81% | 1.42% | -0.36% | -0.9% | -4.35%
9 | CCCN1CCC(Oc2cc(Nc3nc(Nc4cccc(F)c4C(N)=O)c4cc[nH]c4n3)c(OC)cc2Cl)CC1 | 16.9% | 1.16% | 6.9% | 8.27% | 38.9% | -3.73% | 6.62% | 2.85% | 0.37% | 1.01% | 2.76% | 1% | 3.16% | 4.02% | 10.1% | -2.66% | 1.46% | -0.19% | 2.16% | 2.22%
10 | CS(=O)(=O)CCNCc1ccc(-c2ccc3ncnc(Nc4ccc(OCc5cccc(F)c5)c(C(F)(F)F)c4)c3c2)o1 | 3.86% | 3.73% | 5% | 6.01% | 4.01% | -1.31% | 8.28% | -1.21% | -1.42% | -6.45% | 1.13% | 3.58% | 4.26% | 4.55% | 5.67% | 4.87% | 10.5% | 0.57% | 1.13% | 1.7%
11 | COc1cc(C=NNc2ncnc3c2cnn3-c2ccccc2)ccc1O | 75.1% | 23.7% | 64.5% | 7.09% | 31.2% | 28.6% | 79% | 1.17% | 4.56% | -2.75% | 43.1% | 4.48% | 12.9% | 13% | 52.4% | 10.8% | 51.1% | 1.06% | 5.3% | 3.95%
12 | Nc1ncnc2occ(-c3ccc(NC(=O)Nc4cccc(C(F)(F)F)c4)cc3)c12 | 86.3% | 2.56% | 27.7% | 6% | 21.7% | 14.4% | 52.8% | -4.22% | -3.07% | -4.82% | – | 1.64% | 5.89% | 56.4% | 74.4% | 7.73% | 52.8% | 0.8% | 1.54% | 63.9%
13 | Cc1nnc(-c2ccc(C)c(-c3ccc(C(=O)Nc4cccc(C#N)c4)cc3)c2)o1 | 15.7% | 1.95% | 3.79% | 1.81% | 1.44% | 3.95% | 6.82% | -0.52% | 0.42% | 3.5% | -0.57% | 4.05% | 3.86% | 3.65% | 5.45% | -0.4% | 5.43% | 0.82% | 2% | 1.28%
14 | Nc1nc(-c2ccc3c(c2)C(=Cc2cc(Br)c(O)c(Br)c2)C(=O)N3)cs1 | 7.25% | -0.43% | 2.87% | 2.9% | 7.73% | 0.53% | -0.25% | 9.94% | 53% | 1.06% | 0.99% | -1.8% | -1% | -0.24% | 3.72% | 0.05% | 37.1% | -1.13% | -0.19% | 1.01%
